According to PubChem BioAssay (NCI):
This is part of a sample that, as a whole, favours compounds with a hit. Of some 83,000 tested, about 20% had one in any assay.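 Cell lines were cultured in 96-well plates, exposed to a single compound concentration, and assessed for percent growth 48 hours later.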 A number with no mark means an inactive call. The source made the active and inactive calls. The calls were made as follows: active = growth percent below 10; inactive = the rest.

Tests used:
Test in all cases: NCI-60 one-dose screen, 48 h (100 = growth as untreated, 0 = no growth, -100 = all killed)
Settings in all cases: 10 µM unless noted
SR leukemia = tested on: SR leukemia
RPMI-8226 leukemia = tested on: RPMI-8226 leukemia
OVCAR-8 ovarian = tested on: OVCAR-8 ovarian
OVCAR-5 ovarian = tested on: OVCAR-5 ovarian
OVCAR-4 ovarian = tested on: OVCAR-4 ovarian
SK-OV-3 ovarian = tested on: SK-OV-3 ovarian
IGROV1 ovarian = tested on: IGROV1 ovarian
HS 578T breast = tested on: HS 578T breast
NCI/ADR-RES ovarian = tested on: NCI/ADR-RES ovarian
T-47D breast = tested on: T-47D breast
MDA-MB-435 melanoma = tested on: MDA-MB-435 melanoma
SW-620 colon = tested on: SW-620 colon
MCF7 breast = tested on: MCF7 breast
HCT-116 colon = tested on: HCT-116 colon
HCC-2998 colon = tested on: HCC-2998 colon
KM12 colon = tested on: KM12 colon
BT-549 breast = tested on: BT-549 breast

Row | Compound | growth (SR leukemia) | growth (RPMI-8226 leukemia) | growth (OVCAR-8 ovarian) | growth (OVCAR-5 ovarian) | growth (OVCAR-4 ovarian) | growth (SK-OV-3 ovarian) | growth (IGROV1 ovarian) | growth (HS 578T breast) | growth (NCI/ADR-RES ovarian) | growth (T-47D breast) | growth (MDA-MB-435 melanoma) | growth (SW-620 colon) | growth (MCF7 breast) | growth (HCT-116 colon) | growth (HCC-2998 colon) | growth (KM12 colon) | growth (BT-549 breast)
1 | O=c1oc2ccc(-c3ccc(F)cc3F)cc2c(=O)n1-c1ccc(Br)cc1F | 85.1% | 31.6% | 69.5% | 108% | 78.7% | 63.9% | 58.3% | 47.2% | 75.3% | 5.88% (active) | 66.9% | 79.3% | 58.5% | 57.3% | 81.5% | 61.4% | 
2 | COc1ccc(-c2cc(-c3ccc(N4CCOCC4)cc3)n3c(n2)nc2ccccc23)cc1OC | 70.3% | 57.5% | 82.5% | 108% | 87.9% | 118% | 95.1% | 98.2% | 87.9% | 81% | 93.1% | 99.2% | 90.1% | 96% | 110% | 99% | 
3 | O=S(=O)(Oc1ccc(-c2cn3ccsc3n2)cc1)c1cccc(C(F)(F)F)c1 | 95.2% | 97.5% | 101% | 107% | 96.5% | 108% | 107% | 102% |  | 103% | 99.5% | 97.4% | 90.1% | 104% | 120% | 102% | 119%
4 | Brc1cccc(-c2cc(-c3cnc4c(c3)OCCO4)n[nH]2)c1 | 13.4% | 26.2% | 46.4% | 72.3% | 82.5% | 77.1% | 45% | 76.1% | 10.9% | 40.2% | -29.3% (active) |  | 10% | 27.4% | 46.7% | 41.6% | 67.3%
5 | Cc1ccc([C@H]2c3[nH]c4ccccc4c3C[C@H]3C(=O)N(CCCCCCC(=O)NO)CC(=O)N23)s1 | 23% | 27.9% | 44.4% | 52.8% | 79.5% | 86.3% | 55.7% | 76.6% | 94.3% | 37.3% | 45.2% |  | 32.8% | 23.7% | 82.4% | 74.3% | 90.9%
6 | Cc1c(C(=O)/C=C/c2ccc(Cl)cc2)nnn1-c1ccc2oc(=O)ccc2c1 | 91% | 54.2% | 99.4% | 97.9% | 105% | 106% | 102% | 109% | 88.4% | 85.5% | 99.7% | 97.7% | 42.2% | 88.5% | 104% | 99.8% | 
7 | N#C/C(=C\c1ccc(-c2ccc(Cl)c(Cl)c2)o1)C(=O)Nc1ncc(Cc2ccc(Cl)cc2)s1 | 16% | 67.4% | 19.9% | 45.7% | -15.1% (active) | 81.2% | 26.2% | -7.83% (active) | 32.7% | 17.9% | 26.9% |  | 58.7% | 9.52% (active) | 81.8% | 19.6% | 42.1%
8 | O=C1Nc2ccc(F)cc2/C1=C\C(=O)c1ccc(NS(=O)(=O)c2ccccc2)cc1 | 9.42% (active) | 67.6% | 91.1% | 107% | 93.2% | 112% | 87.2% | 110% |  | 96.7% | 92.5% | 43.1% | 22.5% | 56.9% | 116% | 102% | 111%
9 | Cc1ccccc1N1CCN(C2=C(Cl)C(=O)c3ncccc3C2=O)CC1 | -24.1% (active) | 11.5% | 70% | 98.4% | 59% | 95.8% | 77.3% | 57.4% |  | -52.5% (active) | -62.9% (active) | -27.8% (active) | -29.3% (active) | -95.2% (active) | 105% | 87.2% | 99.1%
10 | O=C1[C@H]2Cc3c([nH]c4ccccc34)[C@H](c3ccc(Cl)cc3)N2C(=O)CN1C1CCN(CC2CCCCC2)CC1 | -5.73% (active) | 23.4% | 74.9% | 96.1% | 72.7% | 93.8% | 72.2% | 74.4% | 68.5% | 93% | 62.3% | 72.5% |  | 5.7% (active) | 53.4% | 62% | 
11 | CNC(=O)c1cc(N2CCc3cc(NC(=O)Nc4ccc(N5CCN(C)CC5)c(C(F)(F)F)c4)ccc32)ccn1 | -12.6% (active) | -16.4% (active) | 95.9% | 95.3% | 83.4% | 107% | 96.2% | 61.4% |  | 81.4% | 82.3% | 3.68% (active) | -2.1% (active) | -47.2% (active) | 84.9% | 29.5% | 84.9%
12 | CCN(CC)c1ccc(/C=N/NC(=O)c2ccc(NS(C)(=O)=O)cc2)c(O)c1 | 10.6% | 15.8% | 12% | 46% | 31.3% | 34.2% | 20.3% | 55.7% |  | 26.3% | 28.8% | 36.9% | 6.08% (active) | 21.7% | 38.5% | 15.2% | 11.6%
13 | O=C(/C=C/c1ccccc1Cl)Nc1ncc(Cc2cc(Cl)ccc2Cl)s1 | 14.3% | 19.7% | 36.9% | 56% | 53.8% | 43.7% | 19.4% | 5.7% (active) | 17.9% | 29.9% | -26.6% (active) | 14.3% |  | 17.3% | 57.8% | 22.1% | 
14 | CN1CCN(Cc2ccc(NC(=O)c3cncc(C#Cc4cnc5ccc(OCC(F)F)nn45)c3)cc2C(F)(F)F)CC1 | -24.3% (active) | -21.7% (active) | -74.6% (active) | -47.1% (active) | -62.6% (active) | -24.2% (active) | -53.8% (active) | -34.1% (active) | -28.1% (active) | 8.64% (active) | -92.6% (active) | -49.1% (active) | -66.6% (active) | -84.3% (active) | -67% (active) | -53.9% (active) | 
15 | O=C1Nc2cc(Cl)ccc2/C1=C\c1ccc(OCc2ccccc2)cc1 | 105% | 107% | 100% | 101% | 96.3% | 103% | 91.6% | 96.7% | 104% | 95.7% | 99.4% |  | 61.6% | 97.7% | 102% | 95.1% | 101%
16 | CN1CCN(Cc2ccc(NC(=O)c3cncc(C#Cc4cnc5ccc(NCCO)nn45)c3)cc2C(F)(F)F)CC1 | 4.47% (active) | -15.2% (active) | 1.73% (active) | 5.23% (active) | -9.76% (active) | -10.5% (active) | -1.21% (active) | -13.3% (active) | 81.1% | 21.5% | -6.87% (active) | -13.2% (active) | -43.5% (active) | 0.878% (active) | -8.28% (active) | -4.28% (active) | 
17 | N#Cc1c(-c2cccs2)c(C#N)c(=O)n(Cc2nc3ccccc3[nH]2)c1N | 92.5% | 95.9% | 95.1% | 116% | 99.6% | 95.4% | 61.7% | 102% | 99.5% | 74.8% | 110% | 95.6% | 66.1% | 100% | 116% | 102% | 
18 | CN1CCN(Cc2ccc(NC(=O)c3cncc(C#Cc4cnc5ccc(N6CCOCC6)nn45)c3)cc2C(F)(F)F)CC1 | -28.4% (active) | -23.9% (active) | -37.6% (active) | -20.4% (active) | -19.7% (active) | -31.9% (active) | -32.8% (active) | -27.8% (active) |  | -5.39% (active) | -65% (active) | -19.2% (active) | -69% (active) | -76.2% (active) | -33.2% (active) | -46.2% (active) | -71.7% (active)
